Measured values taken from the supplement of paper PMC8728848.
Shown is part of a subset that was picked to be rich in the strongest signals.

Key:
Assay in all cases: glycan array binding signal (z-score within array); higher = stronger binding
Details in all cases: glycan notation: IUPAC condensed, linker removed
[1] = molecular target: Fuc(a1-2)Gal(b1-3)GalNAc(b1-4)[Neu5Ac(a2-3)]Gal(b1-4)Glc
Summary of the method: (§1)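 From the Consortium for Functional Glycomics database, 3228 arrays were curated, keeping only those whose protein sequence was available. Binding is given as a within-array Z-score averaged across arrays sharing a protein sequence and across linkers. Negative Z-scores can be read as non-binding.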

Fuc(a1-2)Gal(b1-4)GlcNAc = molecular target: Fuc(a1-2)Gal(b1-4)GlcNAc
Summary of the method: as §1

[2] = molecular target: Fuc(a1-2)Gal(b1-4)GlcNAc(b1-2)Man(a1-3)[Fuc(a1-2)Gal(b1-4)GlcNAc(b1-2)Man(a1-6)]Man(b1-4)GlcNAc(b1-4)[Fuc(a1-6)]GlcNAc
Summary of the method: as §1

[3] = molecular target: Fuc(a1-2)[Gal(a1-3)]Gal(b1-3)GlcNAc
Summary of the method: as §1

[4] = molecular target: Fuc(a1-2)[Gal(a1-3)]Gal(b1-3)GlcNAc(b1-6)GalNAc
Summary of the method: as §1

[5] = molecular target: Fuc(a1-2)[GalNAc(a1-3)]Gal(b1-4)GlcNAc(b1-2)Man
Summary of the method: as §1

[6] = molecular target: Fuc(a1-2)[GalNAc(a1-3)]Gal(b1-4)GlcNAc(b1-2)Man(a1-3)[Fuc(a1-2)[GalNAc(a1-3)]Gal(b1-4)GlcNAc(b1-2)Man(a1-6)]Man(b1-4)GlcNAc(b1-4)[Fuc(a1-6)]GlcNAc
Summary of the method: as §1

[7] = molecular target: Fuc(a1-3)[Gal(b1-4)]GlcNAc(b1-6)[Gal(b1-3)GlcNAc(b1-3)]Gal(b1-4)Glc
Summary of the method: as §1

[8] = molecular target: Gal(a1-3)Gal(b1-4)GlcNAc(b1-6)GalNAc
Summary of the method: as §1

Gal(b1-3)Gal(b1-4)GlcNAc = molecular target: Gal(b1-3)Gal(b1-4)GlcNAc
Summary of the method: as §1

[9] = molecular target: Gal(b1-3)GalNAc(b1-4)[Neu5Ac(a2-3)]Gal(b1-4)Glc
Summary of the method: as §1

Gal(b1-4)Glc = molecular target: Gal(b1-4)Glc
Summary of the method: as §1

[10] = molecular target: Gal(b1-4)GlcNAc(a1-6)Gal(b1-4)GlcNAc
Summary of the method: as §1

[11] = molecular target: Gal(b1-4)GlcNAc(b1-2)Man(a1-3)[Gal(b1-4)GlcNAc(b1-2)Man(a1-6)][Gal(b1-4)GlcNAc(b1-4)]Man(b1-4)GlcNAc(b1-4)[Fuc(a1-6)]GlcNAc
Summary of the method: as §1

[12] = molecular target: Gal(b1-4)GlcNAc(b1-2)Man(a1-6)[GlcNAc(b1-2)Man(a1-3)]Man(b1-4)GlcNAc(b1-4)GlcNAc
Summary of the method: as §1

[13] = molecular target: Gal(b1-4)GlcNAc(b1-3)Gal(b1-4)GlcNAc(b1-2)Man(a1-3)[Gal(b1-4)GlcNAc(b1-3)Gal(b1-4)GlcNAc(b1-2)Man(a1-6)]Man(b1-4)GlcNAc(b1-4)GlcNAc
Summary of the method: as §1

[14] = molecular target: Gal(b1-4)GlcNAc(b1-3)Gal(b1-4)GlcNAc(b1-2)[Gal(b1-4)GlcNAc(b1-3)Gal(b1-4)GlcNAc(b1-6)]Man(a1-6)[Gal(b1-4)GlcNAc(b1-3)Gal(b1-4)GlcNAc(b1-2)Man(a1-3)]Man(b1-4)GlcNAc(b1-4)[Fuc(a1-6)]GlcNAc
Summary of the method: as §1

[15] = molecular target: Gal(b1-4)GlcNAc(b1-3)Gal(b1-4)GlcNAc(b1-3)Gal(b1-4)GlcNAc(b1-3)Gal(b1-4)GlcNAc(b1-2)Man(a1-3)[Gal(b1-4)GlcNAc(b1-3)Gal(b1-4)GlcNAc(b1-3)Gal(b1-4)GlcNAc(b1-3)Gal(b1-4)GlcNAc(b1-2)Man(a1-6)]Man(b1-4)GlcNAc(b1-4)GlcNAc
Summary of the method: as §1

[16] = molecular target: Gal(b1-4)GlcNAc(b1-3)Gal(b1-4)GlcNAc(b1-3)Gal(b1-4)GlcNAc(b1-3)Gal(b1-4)GlcNAc(b1-2)Man(a1-3)[Gal(b1-4)GlcNAc(b1-3)Gal(b1-4)GlcNAc(b1-3)Gal(b1-4)GlcNAc(b1-3)Gal(b1-4)GlcNAc(b1-2)Man(a1-6)]Man(b1-4)GlcNAc(b1-4)[Fuc(a1-6)]GlcNAc
Summary of the method: as §1

[17] = molecular target: Gal(b1-4)GlcNAc(b1-3)Gal(b1-4)GlcNAc(b1-3)Gal(b1-4)GlcNAc(b1-3)Gal(b1-4)GlcNAc(b1-3)Gal(b1-4)GlcNAc(b1-2)Man(a1-3)[Gal(b1-4)GlcNAc(b1-3)Gal(b1-4)GlcNAc(b1-3)Gal(b1-4)GlcNAc(b1-3)Gal(b1-4)GlcNAc(b1-3)Gal(b1-4)GlcNAc(b1-2)Man(a1-6)]Man(b1-4)GlcNAc(b1-4)[Fuc(a1-6)]GlcNAc
Summary of the method: as §1

B1: Pwp6 (Candida glabrata) (protein)
chain: MGSSHHHHHHSSGLVPRGSHMASANLPKLTNICQIPDNVKKTSGFKGEIRRIGLFPPGGDYTYLLKFPSTGSTASDTISLTTKPQLSTSGWFPSLFGHTYFIKADLLVYMVAYFVPTETGEYTFKLVNSDDAAVMYVGNPSAFPCGSIDTWPEPRKEDINVCDKISASTKLYMEKGLAYPVRLVWYNGGGDGQFNAQFIDPSGTTHTDWNGYVWQYDACTDCDYK
For B1, the “glycan array binding signal (z-score)” value [1] was -0.318, the “glycan array binding signal (z-score)” value (Fuc(a1-2)Gal(b1-4)GlcNAc) was -0.848 and the “glycan array binding signal (z-score)” value [2] was 0.09. For the same binder, the “glycan array binding signal (z-score)” value [3] was -0.701, the “glycan array binding signal (z-score)” value [4] was -0.097 and the “glycan array binding signal (z-score)” value [5] was -0.201. For the same binder, the “glycan array binding signal (z-score)” value [6] was 0.167, the “glycan array binding signal (z-score)” value [7] was -0.265 and the “glycan array binding signal (z-score)” value [8] was 0.221. The “glycan array binding signal (z-score)” value (Gal(b1-3)Gal(b1-4)GlcNAc) was -0.617, the “glycan array binding signal (z-score)” value [9] was -0.134 and the “glycan array binding signal (z-score)” value (Gal(b1-4)Glc) was -0.681. For the same binder, the “glycan array binding signal (z-score)” value [10] was -0.631, the “glycan array binding signal (z-score)” value [11] was -0.334 and the “glycan array binding signal (z-score)” value [12] was 0.606. For the same binder, the “glycan array binding signal (z-score)” value [13] was 2.96, the “glycan array binding signal (z-score)” value [14] was 0.465 and the “glycan array binding signal (z-score)” value [15] was 5.06. The “glycan array binding signal (z-score)” value [16] was 3.31 and the “glycan array binding signal (z-score)” value [17] was 1.2.
